Data as given in the supplement of paper PMC10849652.
Targets with a hit are over-represented here; the source holds about 7,900 in all. About 0.6% of all pairs of compound and target were hits.

Compound: c1cn2cc(-c3ccc4cn[nH]c4c3)nc(Nc3ccc(N4CCOCC4)cc3)c2n1 [entospletinib]
Test: log2 fold change, soluble protein after heating vs DMSO (PISA); higher = thermal stabilisation; K562 cells, 10 uM, 30 min; active = over 0.2 and 3.5 SD of the protein, either way, in both replicates (recomputed)
Method in brief: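 K562 cells at 2×10^6 cells/mL were given 10 μM compound for 30 min. Aliquots then went through 3 min of heating across 48°C-58°C, were pooled, and were extracted in PBS with 0.5% NP-40 at 4°C, and the supernatant after 21,000xg for 90 min was quantified by TMTpro 16plex LC-MS/MS with channel sums equalised. Thermal stability relative to control samples, from duplicates, is given as log2 fold change.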

Sequence of UniProt Q9P244 (Q9P244 whole entry, looked up): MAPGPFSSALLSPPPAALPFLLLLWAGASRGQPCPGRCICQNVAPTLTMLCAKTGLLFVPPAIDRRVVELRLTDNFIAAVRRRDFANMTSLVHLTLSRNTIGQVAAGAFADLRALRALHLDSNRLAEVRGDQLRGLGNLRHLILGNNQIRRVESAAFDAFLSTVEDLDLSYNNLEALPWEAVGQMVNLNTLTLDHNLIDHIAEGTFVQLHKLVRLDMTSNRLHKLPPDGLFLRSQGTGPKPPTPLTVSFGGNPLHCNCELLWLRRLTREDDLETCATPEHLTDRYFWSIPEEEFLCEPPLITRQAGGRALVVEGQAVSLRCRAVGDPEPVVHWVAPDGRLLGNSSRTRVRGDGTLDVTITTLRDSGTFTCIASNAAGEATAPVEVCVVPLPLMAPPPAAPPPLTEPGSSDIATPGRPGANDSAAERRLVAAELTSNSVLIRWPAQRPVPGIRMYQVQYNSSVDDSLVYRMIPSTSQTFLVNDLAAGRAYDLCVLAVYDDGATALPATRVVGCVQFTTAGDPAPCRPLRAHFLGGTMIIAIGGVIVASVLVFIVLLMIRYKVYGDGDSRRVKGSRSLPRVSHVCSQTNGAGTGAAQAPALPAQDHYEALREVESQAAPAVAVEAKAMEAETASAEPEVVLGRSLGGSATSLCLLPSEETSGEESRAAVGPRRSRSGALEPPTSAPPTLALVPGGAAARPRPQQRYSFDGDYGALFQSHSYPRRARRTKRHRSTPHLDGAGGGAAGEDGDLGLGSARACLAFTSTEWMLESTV
Sequence of UniProt A8MWY0 (A8MWY0 whole entry, looked up): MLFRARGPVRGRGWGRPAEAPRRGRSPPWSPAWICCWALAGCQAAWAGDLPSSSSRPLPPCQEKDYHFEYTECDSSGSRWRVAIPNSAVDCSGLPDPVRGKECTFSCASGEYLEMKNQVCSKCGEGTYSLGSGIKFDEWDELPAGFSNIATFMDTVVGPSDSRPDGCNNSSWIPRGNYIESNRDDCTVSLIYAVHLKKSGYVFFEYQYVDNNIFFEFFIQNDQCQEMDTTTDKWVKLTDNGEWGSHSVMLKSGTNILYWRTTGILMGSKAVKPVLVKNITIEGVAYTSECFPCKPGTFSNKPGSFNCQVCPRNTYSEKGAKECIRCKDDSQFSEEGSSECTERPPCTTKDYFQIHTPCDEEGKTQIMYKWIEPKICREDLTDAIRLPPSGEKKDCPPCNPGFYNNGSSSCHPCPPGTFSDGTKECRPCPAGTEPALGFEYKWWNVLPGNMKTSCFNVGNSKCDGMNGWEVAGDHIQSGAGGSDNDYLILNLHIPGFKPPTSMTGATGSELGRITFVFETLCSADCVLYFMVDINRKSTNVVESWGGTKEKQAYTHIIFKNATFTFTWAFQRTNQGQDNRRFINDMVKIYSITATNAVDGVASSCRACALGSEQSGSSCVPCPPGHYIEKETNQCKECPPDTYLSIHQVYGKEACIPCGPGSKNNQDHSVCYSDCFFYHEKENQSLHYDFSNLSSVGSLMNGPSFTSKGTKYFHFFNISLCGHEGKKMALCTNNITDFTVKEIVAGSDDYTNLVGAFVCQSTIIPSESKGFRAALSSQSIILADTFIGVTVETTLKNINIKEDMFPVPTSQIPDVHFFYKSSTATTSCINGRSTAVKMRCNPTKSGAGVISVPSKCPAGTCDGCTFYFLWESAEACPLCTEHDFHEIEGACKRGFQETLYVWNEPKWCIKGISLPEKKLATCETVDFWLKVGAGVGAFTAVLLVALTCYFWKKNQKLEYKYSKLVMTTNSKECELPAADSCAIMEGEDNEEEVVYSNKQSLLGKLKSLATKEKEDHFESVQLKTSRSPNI
Sequence of UniProt Q08431 (Q08431 whole entry, looked up): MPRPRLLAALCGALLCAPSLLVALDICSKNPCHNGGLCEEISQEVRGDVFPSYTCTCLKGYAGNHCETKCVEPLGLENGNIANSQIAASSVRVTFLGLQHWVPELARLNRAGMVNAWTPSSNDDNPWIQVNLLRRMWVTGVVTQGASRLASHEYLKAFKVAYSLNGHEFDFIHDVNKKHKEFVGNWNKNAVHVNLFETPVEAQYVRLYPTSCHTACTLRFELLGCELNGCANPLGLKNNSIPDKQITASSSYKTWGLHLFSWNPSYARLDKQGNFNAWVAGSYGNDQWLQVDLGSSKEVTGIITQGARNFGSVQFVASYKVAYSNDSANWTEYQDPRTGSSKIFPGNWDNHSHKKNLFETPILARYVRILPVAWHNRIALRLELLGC
Sequence of UniProt Q96A72 (Q96A72 whole entry, looked up): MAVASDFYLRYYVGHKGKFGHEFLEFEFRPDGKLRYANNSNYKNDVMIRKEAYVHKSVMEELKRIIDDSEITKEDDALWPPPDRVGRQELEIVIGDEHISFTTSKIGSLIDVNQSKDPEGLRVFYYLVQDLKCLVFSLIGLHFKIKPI
Sequence of UniProt Q32MZ4 (Q32MZ4 whole entry, looked up): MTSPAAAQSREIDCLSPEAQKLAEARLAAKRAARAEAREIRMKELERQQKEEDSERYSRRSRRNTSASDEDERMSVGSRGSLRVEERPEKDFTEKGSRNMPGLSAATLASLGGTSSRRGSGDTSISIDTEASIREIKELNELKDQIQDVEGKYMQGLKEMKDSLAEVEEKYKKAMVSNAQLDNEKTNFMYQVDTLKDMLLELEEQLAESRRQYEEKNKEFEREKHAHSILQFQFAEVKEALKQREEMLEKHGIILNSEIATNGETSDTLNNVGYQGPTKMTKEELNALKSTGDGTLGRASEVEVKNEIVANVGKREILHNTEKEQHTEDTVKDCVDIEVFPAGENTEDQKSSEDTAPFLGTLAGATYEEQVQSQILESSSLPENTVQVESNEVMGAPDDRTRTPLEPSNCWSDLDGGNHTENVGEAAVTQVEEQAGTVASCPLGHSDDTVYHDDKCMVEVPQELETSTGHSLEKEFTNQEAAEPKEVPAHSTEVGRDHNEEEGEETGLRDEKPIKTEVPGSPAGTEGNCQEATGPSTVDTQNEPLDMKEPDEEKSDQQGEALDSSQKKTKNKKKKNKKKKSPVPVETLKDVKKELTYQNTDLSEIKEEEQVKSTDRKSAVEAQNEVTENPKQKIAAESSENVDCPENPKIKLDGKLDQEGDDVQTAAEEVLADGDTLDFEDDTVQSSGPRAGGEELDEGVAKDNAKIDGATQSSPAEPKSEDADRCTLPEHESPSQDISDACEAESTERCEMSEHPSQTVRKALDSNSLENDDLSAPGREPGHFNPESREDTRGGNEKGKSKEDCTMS
Sequence of UniProt Q9NQG6 (Q9NQG6 whole entry, looked up): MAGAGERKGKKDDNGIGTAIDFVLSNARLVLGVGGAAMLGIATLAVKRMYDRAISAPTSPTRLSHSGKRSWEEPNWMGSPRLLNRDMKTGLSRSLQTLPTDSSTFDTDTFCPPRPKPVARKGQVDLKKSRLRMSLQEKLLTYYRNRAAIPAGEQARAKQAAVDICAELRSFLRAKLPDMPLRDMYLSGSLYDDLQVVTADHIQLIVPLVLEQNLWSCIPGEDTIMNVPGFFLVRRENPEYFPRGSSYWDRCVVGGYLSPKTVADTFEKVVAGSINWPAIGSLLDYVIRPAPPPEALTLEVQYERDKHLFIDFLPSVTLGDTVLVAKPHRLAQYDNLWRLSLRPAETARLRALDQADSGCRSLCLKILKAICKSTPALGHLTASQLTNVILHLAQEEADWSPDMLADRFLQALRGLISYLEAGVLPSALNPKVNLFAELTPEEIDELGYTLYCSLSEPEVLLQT
Sequence of UniProt Q07820 (Q07820 whole entry, looked up): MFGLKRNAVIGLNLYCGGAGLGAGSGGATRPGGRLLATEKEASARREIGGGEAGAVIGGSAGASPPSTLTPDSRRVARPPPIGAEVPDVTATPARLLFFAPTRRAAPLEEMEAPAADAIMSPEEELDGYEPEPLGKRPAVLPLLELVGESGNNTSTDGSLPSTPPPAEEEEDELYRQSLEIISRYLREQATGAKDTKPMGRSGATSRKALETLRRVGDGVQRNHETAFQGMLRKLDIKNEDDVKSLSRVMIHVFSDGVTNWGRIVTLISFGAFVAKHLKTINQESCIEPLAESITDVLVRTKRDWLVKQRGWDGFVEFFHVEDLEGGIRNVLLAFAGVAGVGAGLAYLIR
Sequence of UniProt Q13257 (Q13257 whole entry, looked up): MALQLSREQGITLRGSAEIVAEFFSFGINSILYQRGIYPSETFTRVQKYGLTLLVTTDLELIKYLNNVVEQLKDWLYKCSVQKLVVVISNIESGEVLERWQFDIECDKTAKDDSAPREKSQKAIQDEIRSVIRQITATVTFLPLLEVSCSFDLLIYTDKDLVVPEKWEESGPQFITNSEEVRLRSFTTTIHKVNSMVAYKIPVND
Sequence of UniProt P01130 (P01130 whole entry, looked up): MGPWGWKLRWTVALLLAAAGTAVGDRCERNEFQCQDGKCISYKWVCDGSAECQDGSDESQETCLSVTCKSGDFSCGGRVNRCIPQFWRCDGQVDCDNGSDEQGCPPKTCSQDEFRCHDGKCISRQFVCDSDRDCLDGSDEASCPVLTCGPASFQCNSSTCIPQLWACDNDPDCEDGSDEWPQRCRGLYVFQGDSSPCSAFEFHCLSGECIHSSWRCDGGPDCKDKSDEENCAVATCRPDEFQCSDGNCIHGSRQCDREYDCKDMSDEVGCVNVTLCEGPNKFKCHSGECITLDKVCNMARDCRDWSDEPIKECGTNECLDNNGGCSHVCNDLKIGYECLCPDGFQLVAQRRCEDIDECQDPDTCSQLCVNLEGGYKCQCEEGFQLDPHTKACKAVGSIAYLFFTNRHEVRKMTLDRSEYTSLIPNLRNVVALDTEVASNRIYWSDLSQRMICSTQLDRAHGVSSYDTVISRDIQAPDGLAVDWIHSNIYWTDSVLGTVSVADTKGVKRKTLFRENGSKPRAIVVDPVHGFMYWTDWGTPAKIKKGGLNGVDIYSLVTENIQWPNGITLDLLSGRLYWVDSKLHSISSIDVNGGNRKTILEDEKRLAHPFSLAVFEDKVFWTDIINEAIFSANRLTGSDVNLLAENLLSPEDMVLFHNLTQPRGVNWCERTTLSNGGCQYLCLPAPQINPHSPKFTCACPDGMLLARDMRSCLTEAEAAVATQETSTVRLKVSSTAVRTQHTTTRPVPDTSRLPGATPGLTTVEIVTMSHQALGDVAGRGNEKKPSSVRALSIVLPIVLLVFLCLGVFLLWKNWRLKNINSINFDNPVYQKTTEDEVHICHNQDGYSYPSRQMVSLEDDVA

log2 fold change, inactive:
MIEF1 (UniProt Q9NQG6) 0.032
MIA2 (UniProt Q96PC5) -0.012
MAD2L1 (UniProt Q13257) 0.064
KIAA1324L (UniProt A8MWY0) 0.028
LRRFIP1 (UniProt Q32MZ4) 0.004
LRFN1 (UniProt Q9P244) -0.031
MCL1 (UniProt Q07820) 0.081
MAP1LC3B2 (UniProt A6NCE7) -0.001
LDLR (UniProt P01130) -0.008
KSR1 (UniProt Q8IVT5) 0.038
MAGOHB (UniProt Q96A72) 0.097
MFGE8 (UniProt Q08431) 0.065
